# Data taken from the supplement of paper PMC8728848.
# This excerpt belongs to a sample that is enriched for the strongest signals.
# B1: TAL6-6LysM (Trichoderma atroviride) (protein)
# chain: AASKLGVPQPAQRDQVNCQLYAVQPNDNCIDISSKNNITYAQLLSWNPSLSSTCSNLASLNSSSICVSNPKGTFSISSNTVGATDIATTTAPVPSPTLDQTTSRCAKYYQVSDGDDCSHLTAQFAITLKDFIFLNSEVWQNCTNLELGYYYCVEPVGYISTYPGYLPTATTKPFNQTSATSLPYDGDPWARFSSNSSVIPIANGTRVDCYSYVYVKNLTENLFADCWNMASMYEITREELVLWNPSLGNDGSSGSNLSGAEASQVASSIAIPTTAPSSITTNLYTYPCTVAANISYCVALVSSTGALPTNTAPPGPHASGEISNCTAWFAPEAYDTCKSILDIFEMSFANFYKMNPSVGPDCSGLAVGTNYCVSTYPNGEDPNDDWDGDDSIPSISPTGIITPTPTQSGMVSNCNKFYDVHSNDGCSAIASSQHVDLSSLYKWNPAIKTDCSGLQASVYVCIGILTTSMSTTSKLPTTTSKPSTTSKPPTGITTPTPTQSGMVKNCNKFYDVHSGDGCSAIASSQKVNLSSFYLWNPAVKTDCSGLQASVFVCIGTLTTSMSTTTSKLPTTTSKPSTTSKPPTGIITPTPTQNGMVKNCNKFYDVHSGDGCSAIASSQKVNLSSFYLWNPAVKTDCSGLQASVFVCVGTATTTTAAGITTPTPTQSGMVSGCNKFYDVHAGDGCSAIASSQKIALSSLYKWNPAVKTDCSGLQASVYICIGVGNAAAARVTGAAASFLEQKLISEEDLNSAVDHHHHHH
# Experiments:
# Assay in all cases: glycan array binding signal (z-score within array); higher = stronger binding
# Conditions in all cases: glycan notation: IUPAC condensed, linker removed
# [1] = biological target: GalNAc(a1-3)GalNAc(b1-3)Gal(a1-4)Gal(b1-4)GlcNAc
# In short: (§1)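 Negative Z-scores can be read as non-binding. The Z-score is calculated within each array and then averaged across arrays of one protein sequence at different concentrations or buffers and across linkers. Arrays, 3228 in all, were curated from the Consortium for Functional Glycomics database and kept only where the protein sequence was available.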
# GalNAc(b1-3)GlcNAc = biological target: GalNAc(b1-3)GlcNAc
# In short: as §1
# GalNAc6S(b1-4)GlcNAc = biological target: GalNAc6S(b1-4)GlcNAc
# In short: as §1
# GlcA(b1-3)GlcNAc = biological target: GlcA(b1-3)GlcNAc
# In short: as §1
# [2] = biological target: GlcNAc(b1-2)Man(a1-3)[GlcNAc(b1-2)Man(a1-6)]Man(b1-4)GlcNAc(b1-4)GlcNAc
# In short: as §1
# [3] = biological target: GlcNAc(b1-3)Gal(b1-4)GlcNAc(b1-3)Gal(b1-4)GlcNAc
# In short: as §1
# [4] = biological target: GlcNAc(b1-3)Gal(b1-4)GlcNAc(b1-3)Gal(b1-4)GlcNAc(b1-3)Gal(b1-4)GlcNAc(b1-3)Gal(b1-4)GlcNAc(b1-2)Man(a1-3)[GlcNAc(b1-3)Gal(b1-4)GlcNAc(b1-3)Gal(b1-4)GlcNAc(b1-3)Gal(b1-4)GlcNAc(b1-3)Gal(b1-4)GlcNAc(b1-2)Man(a1-6)]Man(b1-4)GlcNAc(b1-4)GlcNAc
# In short: as §1
# Kdn(a2-6)Gal(b1-4)GlcNAc = biological target: Kdn(a2-6)Gal(b1-4)GlcNAc
# In short: as §1
# Man(a1-2)Man(a1-3)Man = biological target: Man(a1-2)Man(a1-3)Man
# In short: as §1
# [5] = biological target: Man(a1-3)[Man(a1-6)]Man(a1-6)[Man(a1-2)Man(a1-3)]Man(b1-4)GlcNAc(b1-4)GlcNAc
# In short: as §1
# [6] = biological target: Neu5Ac(a2-3)Gal(b1-3)GalNAc(b1-3)Gal(a1-4)Gal(b1-4)Glc
# In short: as §1
# [7] = biological target: Neu5Ac(a2-3)Gal(b1-3)GlcNAc(b1-4)Gal(b1-4)Glc
# In short: as §1
# [8] = biological target: Neu5Ac(a2-3)Gal(b1-4)GlcNAc(b1-2)Man(a1-3)[Neu5Ac(a2-6)Gal(b1-4)GlcNAc(b1-2)Man(a1-6)]Man(b1-4)GlcNAc(b1-4)GlcNAc
# In short: as §1
# [9] = biological target: Neu5Ac(a2-3)Gal(b1-4)GlcNAc(b1-3)Gal(b1-3)GlcNAc
# In short: as §1
# [10] = biological target: Neu5Ac(a2-3)Gal(b1-4)GlcNAc(b1-3)Gal(b1-4)GlcNAc(b1-3)Gal(b1-4)GlcNAc
# In short: as §1
# [11] = biological target: Neu5Ac(a2-3)Gal(b1-4)[Fuc(a1-3)]GlcNAc(b1-3)Gal(b1-4)[Fuc(a1-3)]GlcNAc(b1-3)Gal(b1-4)[Fuc(a1-3)]GlcNAc
# In short: as §1
# [12] = biological target: Neu5Ac(a2-3)Gal6S(b1-4)GlcNAc
# In short: as §1
# [13] = biological target: Neu5Ac(a2-3)Gal6S(b1-4)[Fuc(a1-3)]GlcNAc
# In short: as §1
# [14] = biological target: Neu5Ac(a2-3)GalNAc(b1-4)GlcNAc
# In short: as §1
# [15] = biological target: Neu5Ac(a2-6)Gal(b1-4)GlcNAc(b1-2)Man(a1-3)[Neu5Ac(a2-3)Gal(b1-4)GlcNAc(b1-2)Man(a1-6)]Man(b1-4)GlcNAc(b1-4)GlcNAc
# In short: as §1
# [16] = biological target: Neu5Ac(a2-6)Gal(b1-4)GlcNAc(b1-2)Man(a1-3)[Neu5Ac(a2-6)Gal(b1-4)GlcNAc(b1-2)Man(a1-6)]Man(b1-4)GlcNAc(b1-4)GlcNAc
# In short: as §1
# [17] = biological target: Neu5Ac(a2-6)Gal(b1-4)GlcNAc(b1-3)Gal(b1-4)GlcNAc(b1-6)[Gal(b1-3)]GalNAc
# In short: as §1
# [18] = biological target: Neu5Ac(a2-6)Gal(b1-4)GlcNAc(b1-3)Gal(b1-4)[Fuc(a1-3)]GlcNAc(b1-3)Gal(b1-4)[Fuc(a1-3)]GlcNAc
# In short: as §1
# [19] = biological target: Neu5Ac(a2-6)Gal(b1-4)GlcNAc6S
# In short: as §1
# [20] = biological target: Neu5Ac(a2-8)Neu5Ac(a2-3)Gal(b1-3)GalNAc(b1-4)[Neu5Ac(a2-8)Neu5Ac(a2-3)]Gal(b1-4)Glc
# In short: as §1
# [21] = biological target: Neu5Ac(a2-8)Neu5Ac(a2-3)[GalNAc(b1-4)]Gal(b1-4)Glc
# In short: as §1
# [22] = biological target: Neu5Ac(a2-8)Neu5Ac(a2-8)Neu5Ac
# In short: as §1
# Neu5Ac(b2-6)GalNAc = biological target: Neu5Ac(b2-6)GalNAc
# In short: as §1
# Neu5Gc(a2-3)Gal(b1-4)Glc = biological target: Neu5Gc(a2-3)Gal(b1-4)Glc
# In short: as §1
# [23] = biological target: Neu5Gc(b2-6)Gal(b1-4)GlcNAc
# In short: as §1
binder,measurement,setting,value
B1,glycan array binding signal (z-score),[1],-0.794
same,glycan array binding signal (z-score),GalNAc(b1-3)GlcNAc,-0.241
same,glycan array binding signal (z-score),GalNAc6S(b1-4)GlcNAc,0.157
same,glycan array binding signal (z-score),GlcA(b1-3)GlcNAc,1.11
same,glycan array binding signal (z-score),[2],0.42
same,glycan array binding signal (z-score),[3],0.291
same,glycan array binding signal (z-score),[4],-0.734
same,glycan array binding signal (z-score),Kdn(a2-6)Gal(b1-4)GlcNAc,2.71
same,glycan array binding signal (z-score),Man(a1-2)Man(a1-3)Man,-0.128
same,glycan array binding signal (z-score),[5],2.52
same,glycan array binding signal (z-score),[6],-0.741
same,glycan array binding signal (z-score),[7],0.273
same,glycan array binding signal (z-score),[8],-0.683
same,glycan array binding signal (z-score),[9],-0.147
same,glycan array binding signal (z-score),[10],1.76
same,glycan array binding signal (z-score),[11],0.058
same,glycan array binding signal (z-score),[12],0.428
same,glycan array binding signal (z-score),[13],-1.04
same,glycan array binding signal (z-score),[14],-0.545
same,glycan array binding signal (z-score),[15],-0.013
same,glycan array binding signal (z-score),[16],0.076
same,glycan array binding signal (z-score),[17],-0.387
same,glycan array binding signal (z-score),[18],2.13
same,glycan array binding signal (z-score),[19],0.283
same,glycan array binding signal (z-score),[20],0.052
same,glycan array binding signal (z-score),[21],2.17
same,glycan array binding signal (z-score),[22],-0.139
same,glycan array binding signal (z-score),Neu5Ac(b2-6)GalNAc,-0.369
same,glycan array binding signal (z-score),Neu5Gc(a2-3)Gal(b1-4)Glc,-1.25
same,glycan array binding signal (z-score),[23],0.217
